Where “and” joins values, the source holds several entries; their conditions need not be identical. Identical values can stand only once. Some structures have more than one record in an assay (separate samples or runs), and their calls can disagree. Calls of active or inactive are those of the source. Rule for the calls: active = hit-call score of the fitted dose curve at least 0.9, where 1 is the maximum; inactive = score below 0.9.

The assay is described as follows: ATG_NFI_CIS: Attagene CIS-FACTORIAL HepG2 Assay for human Nuclear Factor I (NFI) (AID 2282989). The note with it: HepG2 cis-regulatory reporter, NFI response element transcription; actives raise or lower the signal. As to the method:
ATG_CIS is a cell-based, multiplexed-readout assay that uses HepG2, a human liver cell line, with measurements taken at 24 hours after chemical dosing in a 24-well plate.ATG_NFI_CIS is one of 52 assay component(s) measured or calculated from the ATG_CIS assay. It is designed to make measurements of mRNA induction, a form of inducible reporter, as detected with fluorescence intensity signals by Reverse transcription polymerase chain reaction (RT-PCR) and Capillary electrophoresis technology.Data from the assay component ATG_NFI_CIS was analyzed into 1 assay endpoint. This assay endpoint, ATG_NFI_CIS, was analyzed with bidirectional fitting relative to DMSO as the negative control and baseline of activity. Using a type of inducible reporter, measures of mRNA for gain or loss-of-signal activity can be used to understand the reporter gene at the transcription factor-level as they relate to the gene NFIA. Furthermore, this assay endpoint can be referred to as a primary readout, because this assay has produced multiple assay endpoints where this one serves a reporter gene function. To generalize the intended target to other relatable targets, this assay endpoint is annotated to the dna binding intended target family, where the subfamily is nuclear factor I.
Human liver HepG2 cells are transiently transfected with multiple reporter transcription units (MRTUs) in 6-well plates using FuGene 6 reagent (Roche; 3 ml FuGene/1 mg DNA). The MRTU constructs are regulated by a cis-regulating element (promoter). […] A major difference between the CIS and TRANS system is that in CIS activities of endogenous TFs are measured, whereas the TRANS assay evaluates changes in activities of exogenous, chimeric NR-Gal4 proteins. […] At the end of 24 hour incubation, total RNA was isolated using TriZol reagent (Invitrogen). The isolated RNA is then reverse-transcribed using oligo(dT) primer and Mo-MLV reverse transcriptase (Invitrogen) with DNAse I (Ambion) treatment for 30 min. The one-tenth of the produced cDNA was amplified by PCR using Taq DNA polymerase (Invitrogen) and two reporter sequence-specific primers. The PCR products were fluorescently labeled by primer extension with 6-arboxyfluorescein (6-FAM) 5'-labeled reporter sequence-specific primer (2 min at 95 C, 20 s at 68 C and 10 min at 72 C) and these products were digested with 5U of HpaI (New England Biolabs) for 2h at 37 C. The fragments were purified using Qiaquick PCR columns (Qiagen), analyzed on an ABI 3130xL genetic analyzer (Applied Biosystems) with peak positions identified by using a set of X-rhodamine (ROX)-labeled MapMarker1000 molecular weight standards (BioVentures). The raw capillary electrophoresis data was processed using Attagraph software (Attagene).
Turning to `Cc1ccncc1`, the compound was called inactive.

The AC50 is the concentration giving half of the maximal activity seen. With `Cc1cc(O)c2c(c1)C(=O)c1cc(O)cc(O)c1C2=O`, the concentration at half-maximal activity (AC50) was 8.34 µM (active).

Turning to `O=C1CCC(=O)N1`, the call was inactive.

For `NC(=O)NC(N)=O`, the outcome was inactive.

Turning to `c1coc(CNc2ncnc3nc[nH]c23)c1`, the result was inactive.

`CC(C)CCOC(=O)CC(C)C`: the result was inactive.

Take `O=Cc1ccccc1O`: the outcome was inactive.

`O=C(O)C1=NN(c2ccc(S(=O)(=O)O)cc2)C(=O)C1`: the compound was classed as inactive.

On to `CN(C)C(=O)Nc1ccccc1`, for which the result was inactive.

On to `CC(C)C(=O)OCC=Cc1ccccc1`, for which the compound was called inactive.

On to `c1ccc(OCCOc2ccccc2)cc1`, for which the result was inactive.

As to `CCCCCC1C(=O)CCC1CC(=O)OC` (stereo not given), the call was inactive.

Consider `C=CCOCC(O)CO` (stereo not given), for which the outcome was inactive.

`O=C1OCc2ccccc21`: the call was inactive.

Turning to `C1=COCCC1`, the result was inactive.

Take `C#C[C@]1(O)CC[C@H]2[C@@H]3CCc4cc(O)ccc4[C@H]3CC[C@@]21C`: the result was inactive; the half-maximal activity concentration (AC50) was 26.4 µM (active) and 72.3 µM (active) and 48.5 µM (active).

For `COc1ccc(N)c(C)c1`, the outcome was inactive.

For the compound `COc1ccccc1NC(=O)CC(C)=O`, the result was inactive.

In the case of `CC(=O)OC(C)(C)C1CC=C(C)CC1` (stereo not given), the compound was called inactive.

As to `COC(=O)C(C)Oc1ccc(Oc2ncc(C(F)(F)F)cc2Cl)cc1` (stereo not given), the compound was called inactive.

On to `CCc1cccc(O)c1`, for which the result was inactive.

With `OCCN1CCOCC1`, the outcome was inactive.

Consider `CCCCOCC(C)OCC(C)O` (stereo not given), for which the compound was called inactive.

`CCCCCCCCCCCCCC(=O)OCC`: the compound was called inactive.

Regarding `CC/C(=C(\c1ccccc1)c1ccc(OCCN(C)C)cc1)c1ccccc1`, the result was inactive.

For the compound `O=S1(=O)CC=CC1`, the compound was classed as inactive.

`CCCCC/C=C\C=C\C(=O)OCC`: the concentration at half-maximal activity (AC50) is 40 µM (active).

For `c1ccc2c(c1)-c1ccc3ccc4cccc5cc-2c1c3c45`, the compound was classed as inactive.

As for `CC(CO)c1ccccc1` (stereo not given), the result was inactive.

Take `N=C1N=C(N)c2ccccc21`: the call was inactive.

In the case of `C=CC(=O)OCCCCCC`, the compound was called inactive.

Regarding `O=[N+]([O-])c1cc(N(CCO)CCO)ccc1NCCO`, the result was inactive.

With `C[C@]12CC[C@@H]3c4ccc(O)cc4CC[C@H]3[C@@H]1CC[C@@H]2O`, the AC50 was 146 µM (active) and the compound was classed as inactive.

Consider `C1CCCNCC1`, for which the outcome was inactive.

As for `S=c1[nH][nH]c(=S)s1`, the outcome was inactive.

`CNC(=C[N+](=O)[O-])NCCSCc1ccc(CN(C)C)o1`: the compound was classed as inactive.

In the case of `CC/C=C\CCOC(=O)C(C)C`, the compound was called inactive.

Regarding `OCCCO`, the call was inactive.
